Measurements reported in PubChem BioAssay (NCI).
Where “and” joins values, the source holds several entries; their conditions need not be identical. Equal entries are not always repeated. About 83,000 compounds went through this panel and 20% of them were active in at least one assay; those are over-represented in the sample as a whole.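 Negative percent growth values reflect cell death: -40 means 40% of the cells present at the start died, and -100 means all died.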 Calls of active or inactive are those of the source. The calls were made as follows: active = growth percent below 10; inactive = the rest.

Assays:
Experiment in all cases: NCI-60 one-dose screen, 48 h (100 = growth as untreated, 0 = no growth, -100 = all killed)
Details in all cases: 10 µM unless noted
NCI-H23 lung = system: NCI-H23 lung
NCI-H226 lung = system: NCI-H226 lung
NCI-H322M lung = system: NCI-H322M lung
HOP-62 NSCLC = system: HOP-62 NSCLC
NCI-H460 lung = system: NCI-H460 lung
HOP-92 NSCLC = system: HOP-92 NSCLC
A549/ATCC NSCLC = system: A549/ATCC NSCLC
786-0 renal = system: 786-0 renal
COLO 205 colon = system: COLO 205 colon
DU-145 prostate = system: DU-145 prostate
K-562 leukemia = system: K-562 leukemia
MALME-3M melanoma = system: MALME-3M melanoma
MDA-MB-231 breast = system: MDA-MB-231 breast
RXF 393 renal = system: RXF 393 renal
SF-268 CNS = system: SF-268 CNS
SF-295 CNS = system: SF-295 CNS
SF-539 CNS = system: SF-539 CNS
UACC-257 melanoma = system: UACC-257 melanoma
M14 melanoma = system: M14 melanoma
NCI-H522 lung = system: NCI-H522 lung

Measured: growth

COC(=O)c1ccccc1Cl
active: K-562 leukemia 8.26%
inactive: NCI-H23 lung 103% | NCI-H226 lung 101% | NCI-H322M lung 97.4% | HOP-62 NSCLC 98.3% | NCI-H460 lung 106% | HOP-92 NSCLC 85.3% | A549/ATCC NSCLC 99.4% | 786-0 renal 102% | COLO 205 colon 102% | DU-145 prostate 106% | MALME-3M melanoma 95% | MDA-MB-231 breast 111% | RXF 393 renal 121% | SF-268 CNS 98.9% | SF-295 CNS 92.1% | SF-539 CNS 93.5% | UACC-257 melanoma 102% | M14 melanoma 102%

O=C(O)C1CSCN1 (stereo not given)
inactive: NCI-H23 lung 113% and 101% | NCI-H226 lung 113% and 98.5% | NCI-H322M lung 93.9% and 74.4% | HOP-62 NSCLC 99.8% and 96.2% | NCI-H460 lung 125% and 103% | NCI-H522 lung 99.7% and 96.1% | A549/ATCC NSCLC 97.7% and 111% | 786-0 renal 90.2% and 101% | COLO 205 colon 103% and 104% | DU-145 prostate 116% and 127% | K-562 leukemia 93.5% and 95.2% | MALME-3M melanoma 94.1% | MDA-MB-231 breast 107% and 112% | RXF 393 renal 123% | SF-268 CNS 117% and 104% | SF-295 CNS 104% and 108% | SF-539 CNS 121% and 93.4% | UACC-257 melanoma 106% and 91.6% | M14 melanoma 108% and 99.8%

OC1CCCN(Cc2ccccc2)C1 (stereo not given)
inactive: NCI-H23 lung 103% | NCI-H226 lung 106% | NCI-H322M lung 113% | HOP-62 NSCLC 107% | NCI-H460 lung 107% | HOP-92 NSCLC 106% | A549/ATCC NSCLC 85.4% | 786-0 renal 115% | COLO 205 colon 102% | DU-145 prostate 121% | K-562 leukemia 111% | MALME-3M melanoma 104% | MDA-MB-231 breast 103% | RXF 393 renal 107% | SF-268 CNS 102% | SF-295 CNS 114% | SF-539 CNS 109% | UACC-257 melanoma 93.9% | M14 melanoma 98.7%

CC(=O)Oc1ccc(C2(c3ccc(OC(C)=O)cc3)C(=O)Nc3ccccc32)cc1
4.98% (active) and 17.2% (inactive): COLO 205 colon
inactive: NCI-H23 lung 41.5% and 54.4% | NCI-H226 lung 76.3% and 82.9% | NCI-H322M lung 33.1% and 33.7% | HOP-62 NSCLC 109% and 93.1% | NCI-H460 lung 104% | HOP-92 NSCLC 68.4% and 44.2% | A549/ATCC NSCLC 96.1% and 98% | 786-0 renal 107% and 93% | DU-145 prostate 89% and 89.9% | K-562 leukemia 78.9% and 93.8% | MALME-3M melanoma 128% and 97.8% | MDA-MB-231 breast 95.4% and 87.4% | RXF 393 renal 66.4% and 76.9% | SF-268 CNS 96.7% and 100% | SF-295 CNS 71.8% and 86.3% | SF-539 CNS 97.2% and 92.2% | UACC-257 melanoma 110% and 114% | M14 melanoma 112% and 99.4%

CCc1ccc(OC(=O)CCl)cc1
inactive: NCI-H23 lung 96.7% | NCI-H226 lung 97% | NCI-H322M lung 102% | HOP-62 NSCLC 110% | NCI-H460 lung 106% | HOP-92 NSCLC 101% | A549/ATCC NSCLC 105% | 786-0 renal 104% | COLO 205 colon 111% | DU-145 prostate 102% | K-562 leukemia 102% | MALME-3M melanoma 96.9% | MDA-MB-231 breast 99.4% | RXF 393 renal 113% | SF-268 CNS 95.3% | SF-295 CNS 97.8% | SF-539 CNS 99% | UACC-257 melanoma 103% | M14 melanoma 96.3%

N#Cc1c(N)nc2c(c(-c3ccc(Cl)cc3)nn2-c2ccccc2)c1C#N
inactive: NCI-H23 lung 93.7% [100 µM] | NCI-H226 lung 97.1% [100 µM] | NCI-H322M lung 104% [100 µM] | HOP-62 NSCLC 96.1% [100 µM] | NCI-H460 lung 96.8% [100 µM] | HOP-92 NSCLC 90.8% [100 µM] | A549/ATCC NSCLC 94.9% [100 µM] | 786-0 renal 72.2% [100 µM] | DU-145 prostate 101% [100 µM] | K-562 leukemia 97.6% [100 µM] | MALME-3M melanoma 105% [100 µM] | MDA-MB-231 breast 98% [100 µM] | RXF 393 renal 97.1% [100 µM] | SF-268 CNS 93.7% [100 µM] | SF-295 CNS 97.9% [100 µM] | SF-539 CNS 74.1% [100 µM] | UACC-257 melanoma 91.8% [100 µM] | M14 melanoma 106% [100 µM]

C/C=C(/C(=O)NC(N)=O)C(C)C
inactive: NCI-H23 lung 104% | NCI-H226 lung 116% | NCI-H322M lung 109% | HOP-62 NSCLC 111% | NCI-H460 lung 100% | HOP-92 NSCLC 94.5% | A549/ATCC NSCLC 97.7% | 786-0 renal 96.9% | COLO 205 colon 97.5% | DU-145 prostate 105% | K-562 leukemia 109% | MALME-3M melanoma 106% | MDA-MB-231 breast 114% | RXF 393 renal 171% | SF-268 CNS 87.2% | SF-295 CNS 108% | SF-539 CNS 115% | UACC-257 melanoma 104%

Cc1ccc(NC(=S)N/C=C(\c2ccccc2)S(=O)Cc2ccccc2)c(C)c1 (stereo not given)
inactive: NCI-H23 lung 99.7% | NCI-H226 lung 90.2% | NCI-H322M lung 94.8% | HOP-62 NSCLC 95.8% | NCI-H460 lung 101% | HOP-92 NSCLC 80.1% | A549/ATCC NSCLC 97.7% | 786-0 renal 98.2% | COLO 205 colon 104% | DU-145 prostate 109% | K-562 leukemia 98.2% | MALME-3M melanoma 106% | MDA-MB-231 breast 104% | RXF 393 renal 106% | SF-268 CNS 101% | SF-295 CNS 98.9% | SF-539 CNS 103% | UACC-257 melanoma 98.9% | M14 melanoma 97.3%
